The values below come from PubChem BioAssay.

Where “and” joins values, the source holds several entries; their conditions need not be identical. Equal values may be shown once. Calls of active or inactive are those of the source. Unless noted, no stated cut-off is given here; in the data, active means parasite load remaining mostly below about 12% (no sharp cut-off); inactive means mostly above about 10%.

The nature of experiment [1]: glutamate transport activators, MN-1 cells, MN-1 cell line (AID 1612).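 Further: tested at 1 µM final; 0% = mean of DMSO vehicle wells on each plate; positive means more glutamate uptake than control and negative means less.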 Conditions: MN-1 motor neuron cells, stronger effect = higher value.
A short description of experiment [2]: GFP-Q80 aggregate reduction, neuronal-like cells, cell-based, NGF-treated PC12, GFPQ80 (AID 1614).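 Further: lower means fewer inclusions and 0 means no inclusions at all.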 Conditions: PC12 NGF-treated GFP-polyQ80 inclusion reduction.
Experiment [3] in a line: 75Q-TubH aggregate inhibition, S. cerevisiae, yeast (AID 1616). The settings on record: S. cerevisiae 75Q-TubH polyglutamine aggregation suppression; stronger effect = higher value.
Experiment [4] is described as follows: compounds altering viability of human ES cells (AID 493140; call rule not given here;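 further: cells exposed to compounds for four days before counting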). Conditions: human embryonic stem cell survival screen; stronger effect = higher value.
A short description of experiment [5]: Wnt pathway potentiators raising nuclear beta-catenin – imaging, WNT3A-conditioned medium, mouse C2C12, NPC library, primary screen (AID 1117326; in the data active means nuclear beta-catenin stimulation mostly above about 4.2%, no sharp cut-off; inactive means mostly below about 10%). Conditions: stronger effect = higher value.
Experiment [6] can be described thus: P. berghei load reduction in hepatocytes – cell-based, HepG2, luciferase luminescence, HepG2 viability, primary screen (AID 624349).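 Further: 100% = mean of DMSO negative control wells on the same plate.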 The settings on record: P. berghei liver stage in HepG2, luciferase luminescence, concentration not given here; parasite load remaining: stronger effect = lower value; viability: measured here: HepG2 viability without parasites.

As for `Cc1ccsc1/C=C/C1=NCCCN1C`, in experiment [1], the glutamate uptake change was found to be 1.68%. Also, in experiment [2], the inclusion score turned out to be 2. The aggregation suppression score in experiment [3] came out at 1.28. Moreover, in experiment [4], the survival was 20.3 (inactive). Besides, the nuclear beta-catenin stimulation in experiment [5] (at 10 µM) was -0.7% (inactive); in experiment [5] (stimulation, at 2 µM), 0.1%.

By viability is commonly meant a read-out of living cells in per cent, often relative to untreated cells. As to `COc1cc(NS(=O)(=O)c2ccc(N)cc2)ncn1`, the glutamate uptake change in experiment [1] was found to be 2.45%. In experiment [2], this compound came in with an inclusion score of 2. The same compound showed an aggregation suppression score in experiment [3] of 1.2. In addition, in experiment [4], the survival is 3.67 (inactive). For the same compound, the parasite load remaining in experiment [6] was 84.2% (inactive) and 61.4% (inactive) and 48% (inactive). Moreover, the viability in experiment [6] is 97.9% and 64.7% and 90.8%. For the same compound, the nuclear beta-catenin stimulation in experiment [5] (at 10 µM) is 3% (inactive); in experiment [5] (stimulation, at 2 µM), 3.5%.

In the case of `CC1=C(C(=O)O)N2C(=O)[C@@H](NC(=O)[C@H](N)c3ccc(O)cc3)[C@H]2SC1`, in experiment [1], the glutamate uptake change was -6.33%. Further, the inclusion score in experiment [2] is 2.5. Also, in experiment [3], the aggregation suppression score worked out at 1.47. Further, in experiment [4], the survival is 5 (inactive). Also, in experiment [6], the parasite load remaining was 116% (inactive) and 83.6% (inactive); the viability is 96.4% and 77.7%. For the same compound, the nuclear beta-catenin stimulation in experiment [5] (at 10 µM) was 1.8% (inactive). Also, the nuclear beta-catenin stimulation in experiment [5] (stimulation, at 2 µM) is 3.3%.

With `Nc1ccc(S(N)(=O)=O)cc1`, the glutamate uptake change in experiment [1] was -2.33%. Besides, the inclusion score in experiment [2] amounted to 2. For the same compound, in experiment [3], the aggregation suppression score was found to be 1.25. For the same compound, the survival in experiment [4] was 5.08 (inactive). For the same compound, in experiment [6], the parasite load remaining is 105% (inactive) and 77.1% (inactive) and 50.7% (inactive); the viability was 101% and 73.5% and 90.2%. In addition, the nuclear beta-catenin stimulation in experiment [5] (at 10 µM) is 0.6% (inactive). Also, in experiment [5] (stimulation, at 2 µM), the nuclear beta-catenin stimulation worked out at 0.5%.

Turning to `CN1CCOC(c2ccccc2)c2ccccc2C1` (stereo unspecified), the glutamate uptake change in experiment [1] was 0.43%. In addition, the inclusion score in experiment [2] was determined as 1.5. In experiment [3], this compound displayed an aggregation suppression score of 1.44. Moreover, the survival in experiment [4] was 21.3 (inactive). For the same compound, the nuclear beta-catenin stimulation was -0.7% (inactive) in experiment [5] (at 10 µM) and -1.3% in experiment [5] (stimulation, at 2 µM).

As for `Cc1cc(=O)n(-c2ccccc2)n1C`, the glutamate uptake change in experiment [1] was -12.9%. The compound further came in with an inclusion score in experiment [2] of 2. Besides, the aggregation suppression score in experiment [3] worked out at 1.35. Further, the survival in experiment [4] is 27 (inactive). For the same compound, the nuclear beta-catenin stimulation in experiment [5] (at 10 µM) was 1.1% (inactive); in experiment [5] (stimulation, at 2 µM), 0.3%.

`COc1ccc2c(c1)c(CC(=O)OCC(=O)O)c(C)n2C(=O)c1ccc(Cl)cc1`: in experiment [1], the glutamate uptake change was -11%. The compound also gave an inclusion score in experiment [2] of 2. The aggregation suppression score in experiment [3] worked out at 0.866. The survival in experiment [4] is 19.2 (inactive). Moreover, the nuclear beta-catenin stimulation in experiment [5] (at 10 µM) is 1.8% (inactive); in experiment [5] (stimulation, at 2 µM), 0.4%.

Consider `CO[C@]12C[C@@H](COC(=O)c3cncc(Br)c3)CN(C)[C@@H]1Cc1cn(C)c3cccc2c13`, for which the glutamate uptake change in experiment [1] is 6.29%. This compound also returned an inclusion score in experiment [2] of 2. In experiment [3], the aggregation suppression score is 1.56. Moreover, the survival in experiment [4] was 7.92 (inactive). Also, the nuclear beta-catenin stimulation is 0.8% (inactive) in experiment [5] (at 10 µM) and 2.5% in experiment [5] (stimulation, at 2 µM).

With `Nc1ccc(S(=O)(=O)NC(=O)c2ccccc2)cc1`, the glutamate uptake change in experiment [1] was -23.6%. The same compound showed an inclusion score in experiment [2] of 2. Also, the aggregation suppression score in experiment [3] is 1.16. Further, in experiment [4], the survival was 3 (inactive). In experiment [6], the parasite load remaining was 105% (inactive) and 86.8% (inactive) and 33.6% (inactive); the viability was 105% and 73% and 95.8%. Moreover, in experiment [5] (at 10 µM), the nuclear beta-catenin stimulation was 1.5% (inactive). Also, the nuclear beta-catenin stimulation in experiment [5] (stimulation, at 2 µM) is 1.1%.

With `NC(N)=NS(=O)(=O)c1ccc(N)cc1`, the glutamate uptake change in experiment [1] amounted to 5.91%. In addition, the inclusion score in experiment [2] came to 2. The compound also yielded an aggregation suppression score in experiment [3] of 1.54. Also, the survival in experiment [4] is 11.5 (inactive). The nuclear beta-catenin stimulation was 0.5% (inactive) in experiment [5] (at 10 µM) and 0.1% in experiment [5] (stimulation, at 2 µM).

On to `CCOC(=O)c1ccc(N)cc1`, for which, in experiment [1], the glutamate uptake change amounted to 13.1%. The inclusion score in experiment [2] amounted to 1.5. The aggregation suppression score in experiment [3] turned out to be 1.18. In experiment [4], the survival was 3.58 (inactive). Besides, in experiment [6], the parasite load remaining was 108% (inactive) and 105% (inactive) and 49.4% (inactive); the viability is 103% and 76.4% and 98.1%. Further, the nuclear beta-catenin stimulation in experiment [5] (at 10 µM) is 0.3% (inactive). Besides, in experiment [5] (stimulation, at 2 µM), the nuclear beta-catenin stimulation was found to be 1.2%.

On to `C=C1c2cccc(O)c2C(O)=C2C(=O)[C@]3(O)C(O)=C(C(N)=O)C(=O)[C@@H](N(C)C)[C@@H]3[C@@H](O)[C@H]12`, for which the glutamate uptake change in experiment [1] was -2.5%. This compound also came in with an inclusion score in experiment [2] of 1. For the same compound, the aggregation suppression score in experiment [3] was 0.29. In experiment [4], the survival was 4.33 (inactive). Further, in experiment [6], the parasite load remaining was 89.4% (inactive) and 160% (inactive) and 38% (inactive); the viability is 79.4% and 68.3% and 93.9%. Further, the nuclear beta-catenin stimulation in experiment [5] (at 10 µM) is 3.6% (inactive). Moreover, in experiment [5] (stimulation, at 2 µM), the nuclear beta-catenin stimulation is 2.7%.

In the case of `CCCCOC(=O)c1ccc(N)cc1`, in experiment [1], the glutamate uptake change is 19.2%. This compound also registered an inclusion score in experiment [2] of 2. In experiment [3], this compound registered an aggregation suppression score of 0.439. For the same compound, the survival in experiment [4] was 0.75 (inactive). The parasite load remaining in experiment [6] was 111% (inactive) and 65.2% (inactive). The viability in experiment [6] is 96.4% and 75.1% and 101%. Further, the nuclear beta-catenin stimulation in experiment [5] (at 10 µM) was -0.2% (inactive); in experiment [5] (stimulation, at 2 µM), 1%.

Regarding `C=CCSCC1Nc2cc(Cl)c(S(N)(=O)=O)cc2S(=O)(=O)N1` (stereo unspecified), in experiment [1], the glutamate uptake change was -15.5%. In experiment [2], the inclusion score amounted to 2. Also, the aggregation suppression score in experiment [3] came to 0.983. For the same compound, the survival in experiment [4] is 6.42 (inactive). In experiment [6], the parasite load remaining was 134% (inactive) and 105% (inactive) and 42.5% (inactive). Besides, in experiment [6], the viability is 102% and 73.3% and 104%. Moreover, the nuclear beta-catenin stimulation in experiment [5] (at 10 µM) is 0.3% (inactive); in experiment [5] (stimulation, at 2 µM), 0.6%.

Consider `CCn1cc(C(=O)O)c(=O)c2cc(F)c(N3CCNCC3)nc21`, for which the glutamate uptake change in experiment [1] was -7.7%. Further, the inclusion score in experiment [2] was found to be 2. The same compound had an aggregation suppression score in experiment [3] of 1.11. The survival in experiment [4] is 13.2 (inactive). Also, the parasite load remaining in experiment [6] is 165% (inactive) and 68.7% (inactive) and 19.5% (inactive). For the same compound, the nuclear beta-catenin stimulation in experiment [5] (at 10 µM) was -0.6% (inactive); in experiment [5] (stimulation, at 2 µM), 0.6%.

As to `Cc1c(NC(C)C)c(=O)n(-c2ccccc2)n1C`, the glutamate uptake change in experiment [1] stood at 28.4%. Moreover, in experiment [2], the inclusion score stood at 2. Besides, in experiment [3], the aggregation suppression score stood at 1.14. Also, the survival in experiment [4] is 7.42 (inactive). Further, in experiment [6], the parasite load remaining is 102% (inactive) and 160% (inactive). The viability in experiment [6] was 100% and 89.9%. For the same compound, the nuclear beta-catenin stimulation was 3.6% (inactive) in experiment [5] (at 10 µM) and 7% in experiment [5] (stimulation, at 2 µM).

As for `NC(N)=NCCN1CCCCCCC1`, the glutamate uptake change in experiment [1] was -19.4%. The inclusion score in experiment [2] amounted to 2. The same compound registered an aggregation suppression score in experiment [3] of 1.06. In addition, the survival in experiment [4] is 13.9 (inactive). Also, the nuclear beta-catenin stimulation in experiment [5] (at 10 µM) was 0.1% (inactive); in experiment [5] (stimulation, at 2 µM), -0.3%.

For `CN1CCC(OC(c2ccccc2)c2ccccc2)CC1`, the glutamate uptake change in experiment [1] amounted to 17.3%. For the same compound, the inclusion score in experiment [2] came out at 2. The compound further registered an aggregation suppression score in experiment [3] of 1.27. For the same compound, in experiment [4], the survival was 4.58 (inactive). In experiment [6], the parasite load remaining was 97.1% (inactive) and 89.2% (inactive) and 61.4% (inactive); the viability is 96.1% and 75.8% and 94.2%. Further, the nuclear beta-catenin stimulation in experiment [5] (at 10 µM) was 0.7% (inactive). Besides, the nuclear beta-catenin stimulation in experiment [5] (stimulation, at 2 µM) was determined as 1.6%.

For the compound `Cc1ccnc(NS(=O)(=O)c2ccc(N)cc2)n1`, the glutamate uptake change in experiment [1] is -29.5%. Also, the inclusion score in experiment [2] was determined as 2. For the same compound, the aggregation suppression score in experiment [3] turned out to be 1.19. Further, the survival in experiment [4] is 6.5 (inactive). In experiment [6], the parasite load remaining is 74% (inactive) and 287% (inactive) and 42.8% (inactive); the viability is 92.3% and 68.7% and 98.8%. Besides, in experiment [5] (at 10 µM), the nuclear beta-catenin stimulation was 3.8% (inactive). The nuclear beta-catenin stimulation in experiment [5] (stimulation, at 2 µM) is 1.5%.

`Cc1cc(NC(=O)C2=C(O)c3ccccc3S(=O)(=O)N2C)no1`: the glutamate uptake change in experiment [1] worked out at 11.8%. The inclusion score in experiment [2] turned out to be 2. Also, the aggregation suppression score in experiment [3] was -0.565. Also, in experiment [4], the survival is 12.4 (inactive). Moreover, the nuclear beta-catenin stimulation in experiment [5] (at 10 µM) is 4% (inactive); in experiment [5] (stimulation, at 2 µM), 1.7%.

Consider `COc1ccc2cc3[n+](cc2c1OC)CCc1cc2c(cc1-3)OCO2`, for which the glutamate uptake change in experiment [1] turned out to be 15.2%. Further, in experiment [2], the inclusion score worked out at 2. This compound also came in with an aggregation suppression score in experiment [3] of 0.27. Further, the survival in experiment [4] was 0.5 (inactive). The parasite load remaining in experiment [6] was 31.4% (inactive) and 124% (inactive) and 72.9% (inactive). Also, the viability in experiment [6] was 103% and 67.6% and 82.6%. The nuclear beta-catenin stimulation in experiment [5] (at 10 µM) is 0.6% (inactive); in experiment [5] (stimulation, at 2 µM), 0%.
